High-throughput results deposited in PubChem BioAssay by National Center for Advancing Translational Sciences (NCATS).
Most compounds without a hit are left out; they make up all but 7.3% or so of the library.
Tau ThT inhib: tau fibrillization inhibition (ThT binding) | AID 1460 | Potency, µM (series often up to 57.4 µM), actives largely listed as inhibitors | recombinant tau K18 P301L, heparin-induced fibrillization, ThT fluorescence | hit rate 2.1% among 270,000 | P10636; also: nearly all actives have a fitted effect of over 55% in size
Target sequence (P10636 561-689 P618L limits assumed): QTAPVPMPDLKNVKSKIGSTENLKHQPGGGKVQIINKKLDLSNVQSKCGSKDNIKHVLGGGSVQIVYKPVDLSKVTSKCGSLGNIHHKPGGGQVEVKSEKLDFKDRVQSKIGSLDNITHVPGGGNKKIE
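K18 P301L tau (15 uM + 0.24 uM Alexa 594-tagged), heparin 20 uM, NaOAc pH 7, 6 h 37 C; ThT 30 uM, 1 h RT, ex 450/em 510 nm.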
Tau fibril FP: tau fibrillization inhibition (FP) | hit rate 0.39% among 280,000 | K18 P301L tau heparin fibrillization, Alexa594 FP, 6 h | P10636 | Potency, µM (doses to about 57.7 µM), actives largely listed as inhibitors | AID 1468; also: nearly all actives have a fitted effect of over 55% in size
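Quantitative HTS format: compounds meet 15 uM recombinant K18 P301L tau and Alexa 594-tau tracer in 100 mM sodium acetate pH 7; 20 uM heparin triggers fibrillization at 37 C over 6 hr; FP gives the signal.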
Tau fluor cs: counter-screen for tau fibril formation inhibitors; tau K18 P301L (four-repeat tau fragment) Alexa594 fluorescence, heparin fibrillization; Potency, µM (titrated, usually from 57.7 µM); hit rate 0.93% among 280,000; also: nearly all actives have a fitted effect of over 55% in size
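Human K18 P301L tau (15 uM unlabeled plus 0.24 uM Alexa 594-labeled, final) in 100 mM sodium acetate pH 7 was mixed with compound and 20 uM heparin and incubated 6 hr at 37 C.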
Gal4-VP16 FLuc: counter-screen for ROR gamma inhibitors: Gal4-VP16 reporter | Drosophila S2 Gal4-VP16 UAS-luciferase, luminescence, 20 h | Potency, µM (series often up to 53.6 µM), hits mostly inhibitors | hit rate 3.5% among 310,000;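 also: Gal4-VP16 expression switched on by copper sulfate through the metallothionein promoter; nearly all actives have a fitted effect of over 50% in size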
RORgamma inh: blocks mouse ROR gamma transcriptional activity; Drosophila S2 Gal4-RORgamma UAS-luciferase reporter, 20 h; Potency, µM (titrated, usually from 53.6 µM), hits mostly inhibitors; hit rate 5.4% among 310,000; AID 2551; also: nearly all actives have a fitted effect of over 60% in size
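Luminescence from a UAS-regulated Photinus luciferase reporter in stably transfected Drosophila Schneider cells is measured; decreased signal marks ROR gamma inhibition. Fusion expression is induced by 700 uM copper sulfate for 20 hr.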
Each line names hits and unclear results; the compound was inactive in the other large screens; [ ] = another dose, or the depositor's remark. Calls follow the shape of the dose curve; as a rule, active = well fitted curve in the direction sought with a large enough effect; inconclusive = small, poorly fitted or top-dose-only effect, or another doubt; inactive = no such curve, though single readings can be large; an effect the other way counts as inactive or inconclusive.

O=C(NNC1=C(C(=O)C(F)(F)F)CCC1)c1cccc(O)c1	Gal4-VP16 FLuc 3.55µM, RORgamma inh 5.01µM
CC1=NN(C(=O)Cc2ccccc2)C(O)(c2ccccc2)C1 (configuration not stated)	none
COc1ccc(-n2c(=O)cnc3cnc(N4CCOCC4)nc32)cc1	none (no result: Tau ThT inhib, Tau fibril FP, Tau fluor cs)
Cc1ccc(NC(=O)N2CCN(Cc3nc4ccc(C)cc4o3)CC2)c(Cl)c1	none (no result: Gal4-VP16 FLuc, RORgamma inh)
COC(=O)c1sc2cccc(F)c2c1S(=O)(=O)Nc1ccc(C)cc1Cl	none (no result: Gal4-VP16 FLuc, RORgamma inh)
CC1CCN(S(=O)(=O)c2nnc(NC(=O)c3ccc(C(C)C)cc3)s2)CC1	Tau ThT inhib 2.82µM, Tau fibril FP inconclusive, Tau fluor cs inconclusive (no result: Gal4-VP16 FLuc, RORgamma inh)
C/C(=N\NC(=O)C1CCCN(S(=O)(=O)c2ccccc2)C1)c1ccccn1 (configuration not stated)	Gal4-VP16 FLuc 5µM, RORgamma inh 2.8µM
O=S(=O)(CCc1ccccc1)c1nnnn1-c1ccccc1	none
Cc1cc(C(=O)Nc2nc3ccc(Cl)cc3s2)nn1C	RORgamma inh inconclusive
CCN(CC)S(=O)(=O)c1ccc(C(=O)Nc2nnc(-c3ccco3)o2)cc1	Gal4-VP16 FLuc 1.3µM, RORgamma inh 0.56µM
Cc1ccc(N2CC(c3nnc(NC(=O)c4ccco4)s3)CC2=O)cc1Cl (configuration not stated)	none (no result: Gal4-VP16 FLuc, RORgamma inh)
Cc1cc(NC(=O)C2CCCN(S(=O)(=O)c3cccc4nonc34)C2)ccc1Br (configuration not stated)	none (no result: Gal4-VP16 FLuc, RORgamma inh)
O=C(N/N=C/C(Cl)=C/c1ccc([N+](=O)[O-])cc1)C(=O)Nc1ccccc1C(=O)O	Tau ThT inhib 3.2µM, Tau fluor cs inconclusive, Gal4-VP16 FLuc inconclusive
COc1cc(-c2nnc(NC(=O)c3ccc(S(=O)(=O)N4CCOCC4)cc3)o2)cc(OC)c1OC	Gal4-VP16 FLuc inconclusive, RORgamma inh inconclusive
Cc1ccccc1-n1c(-c2ccc(=O)[nH]n2)n[nH]c1=S	none
COc1ccc(-c2n[nH]c(C)c2-c2ccc(Cl)cc2)c(O)c1OC	Tau ThT inhib inconclusive, Gal4-VP16 FLuc 7.1µM, RORgamma inh 7.1µM
CN1CCc2c(sc3c2C(=O)NC(c2cn(Cc4ccccc4)c4ccccc24)N3)C1 (configuration not stated)	Tau ThT inhib 17.8µM, Tau fibril FP inconclusive
CCC(C(=O)NCCc1c[nH]c2cc(OC)ccc12)c1ccccc1 (configuration not stated)	none (no result: Tau ThT inhib, Tau fibril FP, Tau fluor cs)
COc1cc(O)c2c(c1)O[C@H](c1ccccc1)CC2=O	none (no result: Tau ThT inhib, Tau fibril FP, Tau fluor cs)
COc1ccc(-c2nc3cnc(N4CCNCC4)nc3n(-c3ccc(OC)cc3)c2=O)cc1	none (no result: Tau ThT inhib, Tau fibril FP, Tau fluor cs)
CCOC(=O)c1ccc(Nc2cc(-c3ccccc3)nc(C)n2)cc1	Tau ThT inhib inconclusive, Tau fibril FP inconclusive (no result: Gal4-VP16 FLuc, RORgamma inh)
Oc1c(C=Nc2cccc3cccnc23)sc2ccccc12	Tau ThT inhib inconclusive, Tau fluor cs inconclusive, Gal4-VP16 FLuc 1.4µM, RORgamma inh 1.8µM
COc1ccc(O)c(-c2c(-c3ccc(Cl)cc3)n[nH]c2C)c1	RORgamma inh inconclusive
Cc1cc(-c2ccc(N=Nc3c(S(=O)(=O)O)cc4cc(S(=O)(=O)O)cc(N)c4c3O)c(C)c2)ccc1N=Nc1c(S(=O)(=O)O)cc2cc(S(=O)(=O)O)cc(N)c2c1O	Gal4-VP16 FLuc 13µM, RORgamma inh 14µM (no result: Tau ThT inhib, Tau fibril FP, Tau fluor cs)
NC(=O)c1c(N)sc2c1CCCC2	Tau ThT inhib 22µM, Tau fibril FP inconclusive
O=[N+]([O-])c1cc2oc3c(c2c(C=NCc2ccccc2)c1O)CCCC3	Tau ThT inhib 5.01µM, Tau fibril FP inconclusive
CC1Cc2ccccc2N1Cc1nc2cc(C(F)(F)F)ccc2c(=O)[nH]1 (configuration not stated)	Tau ThT inhib inconclusive
CCC(Sc1nnc(-c2ccc(C)c(Cl)c2)n1CC)C(=O)Nc1nccs1 (configuration not stated)	Gal4-VP16 FLuc inconclusive, RORgamma inh 13µM
CN1C(=O)/C(=C/c2ccc(-c3ccccc3[N+](=O)[O-])o2)SC1=Nc1ccc(Cl)c(C(=O)O)c1	Tau ThT inhib 14µM, Gal4-VP16 FLuc inconclusive
Cc1ccc(-c2nc3ccccc3n2C)o1	Tau ThT inhib inconclusive, Gal4-VP16 FLuc inconclusive, RORgamma inh 11µM
Cc1onc(-c2ccccc2)c1-c1nnc(-c2ccccc2C(F)(F)F)o1	none
CCSc1nc2c([nH]c3ccccc32)c(=O)n1CC	none (no result: Gal4-VP16 FLuc, RORgamma inh)
Cc1cc(Nc2ccccc2)nc(-c2ccccc2O)n1	Tau ThT inhib inconclusive, Tau fibril FP 28.2µM, Tau fluor cs 11.2µM[quencher]
CC(C)(C)C(=O)[C@@H]1[C@@H]2C(=O)N(C3CCCCC3)C(=O)[C@@H]2[C@H]2c3ccccc3C=CN12	Tau ThT inhib 32µM, Tau fibril FP inconclusive, Tau fluor cs inconclusive, Gal4-VP16 FLuc inconclusive, RORgamma inh inconclusive
Cc1ccc(N2CC(c3nnc(NC(=O)c4ccco4)s3)CC2=O)cc1C (configuration not stated)	none (no result: Gal4-VP16 FLuc, RORgamma inh)
